Test results reported in PubChem BioAssay (EPA / NIEHS).
Records with an inconclusive call do not appear. Activity calls are given as the source filed them. Rule for the calls: active = hit-call score of the fitted dose curve at least 0.9, where 1 is the maximum; inconclusive = response in the unintended direction; inactive = score below 0.9.

target: Steroid hormone receptor ERR1 (Homo sapiens) (UniProt P11474); experiment: ATG_ERRa_TRANS: Attagene TRANS-FACTORIAL HepG2 Assay for human Estrogen-Related Receptor alpha (ERRa) (AID 2282971); settings: HepG2 Attagene TRANS reporter, ERRa transactivation
Sequence (P11474 whole entry, looked up): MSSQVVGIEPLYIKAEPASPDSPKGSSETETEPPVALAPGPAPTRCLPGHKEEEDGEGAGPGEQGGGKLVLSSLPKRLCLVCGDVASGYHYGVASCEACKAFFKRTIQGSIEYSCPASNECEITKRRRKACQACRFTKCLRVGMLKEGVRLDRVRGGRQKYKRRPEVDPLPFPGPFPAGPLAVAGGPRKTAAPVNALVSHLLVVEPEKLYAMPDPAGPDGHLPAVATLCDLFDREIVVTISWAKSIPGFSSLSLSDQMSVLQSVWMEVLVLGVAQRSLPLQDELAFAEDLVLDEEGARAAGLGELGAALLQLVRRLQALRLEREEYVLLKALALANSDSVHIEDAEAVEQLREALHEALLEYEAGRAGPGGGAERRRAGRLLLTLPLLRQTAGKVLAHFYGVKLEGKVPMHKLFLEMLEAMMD
Experimental: ATG_TRANS is a cell-based, multiplexed-readout assay that uses HepG2, a human liver cell line, with measurements taken at 24 hours after chemical dosing in a 24-well plate.ATG_ERRa_TRANS is one of 30 assay component(s) measured or calculated from the ATG_TRANS assay. It is designed to make measurements of mRNA induction, a form of inducible reporter, as detected with fluorescence intensity signals by Reverse transcription polymerase chain reaction (RT-PCR) and Capillary electrophoresis technology.Data from the assay component ATG_ERRa_TRANS was analyzed into 1 assay endpoint. This assay endpoint, ATG_ERRa_TRANS, was analyzed in the positive analysis fitting direction relative to DMSO as the negative control and baseline of activity. Using a type of inducible reporter, measures of mRNA for gain-of-signal activity can be used to understand the reporter gene at the transcription factor-level as they relate to the gene ESRRA. Furthermore, this assay endpoint can be referred to as a primary readout, because this assay has produced multiple assay endpoints where this one serves a reporter gene function. To generalize the intended target to other relatable targets, this assay endpoint is annotated to the nuclear receptor intended target family, where the subfamily is steroidal.
Human liver HepG2 cells are transiently transfected with multiple reporter transcription units (MRTUs) in 6-well plates using FuGene 6 reagent (Roche; 3 ml FuGene/1 mg DNA). The MRTU constructs are regulated by a cis-regulating element (promoter). […] A major difference between the CIS and TRANS system is that in CIS activities of endogenous TFs are measured, whereas the TRANS assay evaluates changes in activities of exogenous, chimeric NR-Gal4 proteins. […] At the end of 24 hour incubation, total RNA was isolated using TriZol reagent (Invitrogen). The isolated RNA is then reverse-transcribed using oligo(dT) primer and Mo-MLV reverse transcriptase (Invitrogen) with DNAse I (Ambion) treatment for 30 min. The one-tenth of the produced cDNA was amplified by PCR using Taq DNA polymerase (Invitrogen) and two reporter sequence-specific primers. The PCR products were fluorescently labeled by primer extension with 6-arboxyfluorescein (6-FAM) 5'-labeled reporter sequence-specific primer (2 min at 95 C, 20 s at 68 C and 10 min at 72 C) and these products were digested with 5U of HpaI (New England Biolabs) for 2h at 37 C. The fragments were purified using Qiaquick PCR columns (Qiagen), analyzed on an ABI 3130xL genetic analyzer (Applied Biosystems) with peak positions identified by using a set of X-rhodamine (ROX)-labeled MapMarker1000 molecular weight standards (BioVentures). The raw capillary electrophoresis data was processed using Attagraph software (Attagene).

Structure (SMILES)	outcome
CNC(=O)ON=C(SC)C(=O)N(C)C	inactive
CCCCOC(=O)[C@@H](C)Oc1ccc(Oc2ccc(C#N)cc2F)cc1	inactive
O=C(O)c1cc(Oc2ccc(C(F)(F)F)cc2Cl)ccc1[N+](=O)[O-]	inactive
N#CSCSC#N	inactive
C=C(C)[C@H]1Cc2c(ccc3c2O[C@@H]2COc4cc(OC)c(OC)cc4[C@@H]2C3=O)O1	inactive
COP(=O)(OC)C(O)C(Cl)(Cl)Cl (stereo not drawn)	inactive
CSc1nc(NC(C)C)nc(NC(C)C)n1	inactive
CCC(=NOC/C=C/Cl)C1=C(O)CC(C2CCOCC2)CC1=O (stereo not drawn)	inactive
Nc1nc(N)nc(NC2CC2)n1	inactive
CCCCN(CC)c1c([N+](=O)[O-])cc(C(F)(F)F)cc1[N+](=O)[O-]	inactive
CCOP(=S)(OCC)Oc1ccc2c(C)c(Cl)c(=O)oc2c1	inactive
CCOP(=S)(Oc1cnc(C(C)(C)C)nc1)OC(C)C (stereo not drawn)	inactive
Nc1c(Cl)cc([N+](=O)[O-])cc1Cl	inactive
COc1ccc(C(=CC(=O)N2CCOCC2)c2ccc(Cl)cc2)cc1OC	inactive
COP(=O)(OC)SCn1c(=O)oc2cc(Cl)cnc21	inactive
CCC(CC)Nc1c([N+](=O)[O-])cc(C)c(C)c1[N+](=O)[O-]	inactive
CN(C)NC(=O)CCC(=O)O	inactive
CC(COc1ccc(Oc2ccccc2)cc1)Oc1ccccn1 (stereo not drawn)	inactive
CCOC(=O)COc1cc(-c2nn(C)c(OC(F)F)c2Cl)c(F)cc1Cl	inactive
O=c1ccc(=O)[nH][nH]1	inactive
COc1cccc(C(=O)NN(C(=O)c2cc(C)cc(C)c2)C(C)(C)C)c1C	inactive
COc1cc(OC)nc(Sc2cccc(Cl)c2C(=O)O)n1	inactive
Cc1nn(-c2cc(NS(C)(=O)=O)c(Cl)cc2Cl)c(=O)n1C(F)F	inactive
